Data published in PubChem BioAssay AID493240 (Broad Institute, 2011).
The campaign covered roughly 1,300 compounds. About 270 (21%) were called active. How the calls were made is not given here. Not all results are given here. Measured potencies and affinities stand elsewhere.

Assay: cytotoxicity in parental SK-MEL-5 melanoma cells – cell-based, CellTiter-Glo, cherry-picked, set 3, orthogonal assay for MITF inhibitor project, dose response (AID 493240)
Details: SK-MEL-5 viability, ATP luminescence (CellTiter-Glo), 24 h; series mostly up to 35 µM; activity change, negative = viability loss: at the top concentration
For `COc1ccc(NC(=O)c2cc3ccccc3[nH]2)cc1`, the “activity change, negative = viability loss” value was -5.22% (inactive). In the case of `O=C(NCc1ccco1)c1ccc(COCC(F)(F)F)cc1`, the “activity change, negative = viability loss” value is reported as -0.128% (inactive). For `COc1cc2nc(SCC(=O)NCc3ccco3)n(Cc3ccc(Cl)cc3)c(=O)c2cc1OC`, the “activity change, negative = viability loss” value was -35.5% (inactive). For `CCN(C(=O)c1ccco1)c1nc(-c2ccc(OC)cc2)cs1`, the “activity change, negative = viability loss” value was -4.72% (inactive). For `CCOCCCNC(=O)/C(C#N)=C/c1ccc([N+](=O)[O-])o1`, the “activity change, negative = viability loss” value was -18% (inactive). For `CC1CC(C)CN(C(=O)/C=C/c2ccc([N+](=O)[O-])s2)C1` (stereo not drawn), the “activity change, negative = viability loss” value was 3.99% (inactive). In the case of `COc1ccc(C(=O)C(CN2CCCC2)c2ccccc2)cc1` (stereo not drawn), the “activity change, negative = viability loss” value is reported as 2.03% (inactive). For `CCNC(=O)CC1C(=O)N(c2ccc(F)cc2)C(=O)N1CCc1ccc(OC)cc1` (stereo not drawn), the “activity change, negative = viability loss” value was 0.632% (inactive). In the case of `COc1ccc(C(=O)CCNc2ccc(F)cc2)cc1`, the “activity change, negative = viability loss” value is reported as 1.01% (inactive). With `COc1ccc(C(=O)C(CN2CCOCC2)c2ccccc2)cc1` (stereo not drawn) the “activity change, negative = viability loss” value was 9.71% (inactive). In the case of `CC(C)(C)c1ccc(-c2cc(N)n[nH]2)cc1`, the “activity change, negative = viability loss” value is reported as -6.71% (inactive). In the case of `O=C(Nc1ccc(Cl)cc1)C1C2CCCCC21` (stereo not drawn), the “activity change, negative = viability loss” value is reported as 8.5% (inactive). With `CCOC(=O)N1C(=O)[C@@](CC)(c2ccccc2)N1C(=O)OCC` the “activity change, negative = viability loss” value was -21.1% (inactive). For `O=S1(=O)CCC(NC(=S)SCc2ccccc2Br)C1` (stereo not drawn), the “activity change, negative = viability loss” value was -11% (inactive). For `O=C(CSCC(=O)Nc1ccccc1)N/N=C/c1c(O)ccc2ccccc12`, the “activity change, negative = viability loss” value was -22% (inactive). With `CCOC(=O)c1cn2nc(Oc3ccccc3)ccc2n1` the “activity change, negative = viability loss” value was 12.7% (inactive). In the case of `COc1ccc(/C=C2\SC(=S)N(CCCC(=O)NNC(=O)c3ccccc3O)C2=O)cc1`, the “activity change, negative = viability loss” value is reported as -8.32% (inactive). In the case of `CN(C)CCNc1ccc2nnn3c4ccc(O)cc4c(=O)c1c23`, the “activity change, negative = viability loss” value is reported as -14.2% (inactive). With `O=C(Nc1ccccc1Cl)Nc1cccc2cccnc12` the “activity change, negative = viability loss” value was -17.8% (inactive). For `COc1ccc2oc(=N)c(C(=O)Nc3ccccc3Cl)cc2c1`, the “activity change, negative = viability loss” value was -7.1% (inactive). In the case of `Cc1cc(C(=O)Nc2cccc(C(=O)O)c2)oc1C`, the “activity change, negative = viability loss” value is reported as -14.7% (inactive). For `CCSc1nc2c(cnn2-c2ccccc2)c(=O)n1N`, the “activity change, negative = viability loss” value was -4.29% (inactive). For `O=C(O)c1cccc(N/N=C/c2ccc(OC(F)(F)F)cc2)c1`, the “activity change, negative = viability loss” value was 7.51% (inactive). With `COc1cc(C2C(C#N)=C(N)Oc3cc4c(cc32)OCO4)cc(OC)c1OC` (stereo not drawn) the “activity change, negative = viability loss” value was -5.66% (inactive). For `O=C(C[n+]1cc(-c2ccc(F)cc2)n2c1CCC2)c1cccs1`, the “activity change, negative = viability loss” value was -4.93% (inactive). In the case of `Clc1ccc(-c2c[n+](Cc3cccc(Cl)c3)c3n2CCC3)cc1`, the “activity change, negative = viability loss” value is reported as -16.3% (inactive). In the case of `Nc1ccc(-c2nc3c(Cl)cc(N)cc3[nH]2)cc1`, the “activity change, negative = viability loss” value is reported as 10.1% (inactive). With `C=CCSC(=S)NC1CCS(=O)(=O)C1` (stereo not drawn) the “activity change, negative = viability loss” value was -9.89% (inactive). With `C/C(=N\NC(=O)C(C)Oc1ccc([N+](=O)[O-])cc1)c1ccccn1` (stereo not drawn) the “activity change, negative = viability loss” value was -47.3% (inactive). For `O=C(/C=C/c1ccc([N+](=O)[O-])s1)N1CCCC1`, the “activity change, negative = viability loss” value was 0.261% (inactive). In the case of `COc1ccc(C(=O)Nc2ccc3ccccc3c2)cc1OC`, the “activity change, negative = viability loss” value is reported as -3.71% (inactive). In the case of `COc1ccc(NC(=O)c2cc(F)cc(F)c2)cc1Cl`, the “activity change, negative = viability loss” value is reported as -20.6% (inactive). In the case of `COc1ccc(NC(=O)c2scc(S(=O)(=O)C(C)C)c2N)cc1`, the “activity change, negative = viability loss” value is reported as -2.23% (inactive). For `O=C(/C=C/c1ccccc1)Nc1cccc(C(=O)O)c1`, the “activity change, negative = viability loss” value was -6.13% (inactive). In the case of `O=C(Nc1ccccc1F)c1ccc2c(c1)OCO2`, the “activity change, negative = viability loss” value is reported as -18.2% (inactive). For `Cc1cccc(OCC(=O)Nc2cccc(O)c2)c1`, the “activity change, negative = viability loss” value was -1.33% (inactive). With `CC1(C)Cc2c(sc(NC(=O)Nc3ccccc3)c2C(N)=O)CO1` the “activity change, negative = viability loss” value was -7.49% (inactive). In the case of `COc1cccc(/C=N/Nc2nc3ccccc3[nH]2)c1OC`, the “activity change, negative = viability loss” value is reported as 7.71% (inactive). With `O=C(Nc1ccc(-c2cn3c(n2)SCC3)cc1)c1ccco1` the “activity change, negative = viability loss” value was -9.55% (inactive). With `NNC(=O)c1cc2ccccc2cc1O` the “activity change, negative = viability loss” value was -1.68% (inactive). For `CN(CC(=O)N1CCCCCC1)S(=O)(=O)c1ccccc1`, the “activity change, negative = viability loss” value was -5.54% (inactive). In the case of `COC(=O)C1=C(CN2CCCc3ccccc32)NC(=O)NC1c1ccc(F)cc1` (stereo not drawn), the “activity change, negative = viability loss” value is reported as 1.63% (inactive). With `O=Cc1ccc(N2Cc3ccccc3C2)cc1` the “activity change, negative = viability loss” value was -7.44% (inactive). For `Cc1ccc(C(=O)c2coc3ccc(O)c(Cl)c23)cc1`, the “activity change, negative = viability loss” value was 12.7% (inactive). In the case of `COCc1cc(C)nc2sc(C(=O)Nc3cccc(OC)c3)c(N)c12`, the “activity change, negative = viability loss” value is reported as -11.7% (inactive). For `COc1ccc(CNC(=O)CN2C(=O)C3C4C=CC(C4)C3C2=O)cc1` (stereo not drawn), the “activity change, negative = viability loss” value was 0.978% (inactive). With `CN(C)CC1CC/C(=C\c2ccc(O)cc2)C1=O` (stereo not drawn) the “activity change, negative = viability loss” value was -22.2% (inactive). With `Cc1cc(NC(=O)c2ccc(Cl)cc2Cl)no1` the “activity change, negative = viability loss” value was 14.1% (inactive). In the case of `N/C(=N\OC(=O)c1ccncc1)c1cccc([N+](=O)[O-])c1`, the “activity change, negative = viability loss” value is reported as -2.01% (inactive). For `O=[N+]([O-])/C=C\c1ccc(N2CCOCC2)cc1`, the “activity change, negative = viability loss” value was -35.8% (inactive). With `COc1cccc2sc(N3CCN(C(=O)c4ccc([N+](=O)[O-])o4)CC3)nc12` the “activity change, negative = viability loss” value was -18.1% (inactive). In the case of `Oc1c(Cl)cc(Cl)cc1/C=N/Nc1ncc(Br)cn1`, the “activity change, negative = viability loss” value is reported as -3.51% (inactive). In the case of `O=C(Cc1cccs1)NCc1ccc(Cl)cc1Cl`, the “activity change, negative = viability loss” value is reported as -5.37% (inactive). With `c1ccc(OCc2nc3ccccc3[nH]2)cc1` the “activity change, negative = viability loss” value was -20.8% (inactive). In the case of `CC(=O)c1c(C)[nH]c(C(=O)Nc2ccc(C)c(C)c2)c1C`, the “activity change, negative = viability loss” value is reported as -11.8% (inactive). For `BrC(=C\c1ccccc1)/C=N/n1cnnc1`, the “activity change, negative = viability loss” value was -22.9% (inactive). For `Cc1cc2ncn(/N=C/c3ccc([N+](=O)[O-])o3)c2cc1C`, the “activity change, negative = viability loss” value was -20.7% (inactive). With `CN(C(=O)/C=C/c1ccc([N+](=O)[O-])s1)c1ccccc1` the “activity change, negative = viability loss” value was -16.1% (inactive). In the case of `O=[N+]([O-])c1ccc(/C=N/n2c(CO)nc3ccccc32)s1`, the “activity change, negative = viability loss” value is reported as -1.15% (inactive). For `Nc1nc2ccccc2n1/N=C/c1ccc(-c2ccccc2)o1`, the “activity change, negative = viability loss” value was 12.6% (inactive). In the case of `Cc1ccc(C)c(-n2c3nc(=O)[nH]c(=O)c-3cc3cc([N+](=O)[O-])ccc32)c1`, the “activity change, negative = viability loss” value is reported as -45.3% (inactive). In the case of `O=C(Nc1ccc(F)c(Cl)c1)c1ccc2c(c1)OCO2`, the “activity change, negative = viability loss” value is reported as -8.59% (inactive). For `COc1ccccc1N1CCN(/N=C\c2ccccc2)CC1`, the “activity change, negative = viability loss” value was 10.1% (inactive). For `CC(C)(C)N=Cc1cc(-c2ccccc2)sc1O`, the “activity change, negative = viability loss” value was -6.91% (inactive). With `N#Cc1ccc(-c2cccnc2)nc1SCC(=O)c1ccccc1` the “activity change, negative = viability loss” value was -10.9% (inactive). For `COc1ccc(C(=O)Nc2nc3ccc(OC)cc3s2)cc1`, the “activity change, negative = viability loss” value was -8.59% (inactive). For `CC(=C/c1ccco1)/C=N/N1CCN(c2ccccc2)CC1`, the “activity change, negative = viability loss” value was -29.7% (inactive). With `CCCN(CC(=O)Nc1ccccc1C)C(=O)CCl` the “activity change, negative = viability loss” value was 0.668% (inactive). For `Cc1nc(-c2ccccn2)sc1C(=O)Nc1ccc(F)cc1F`, the “activity change, negative = viability loss” value was -13.2% (inactive). With `CC(=O)Nc1cccc2c1Cc1ccccc1-2` the “activity change, negative = viability loss” value was 7.43% (inactive). With `COc1ccc(N/C=C\C(=O)c2ccc3ccccc3c2)cc1` the “activity change, negative = viability loss” value was 5.37% (inactive). In the case of `Cc1c(NC(=O)c2ccc([N+](=O)[O-])o2)cccc1-c1nc2ncccc2o1`, the “activity change, negative = viability loss” value is reported as -46.9% (inactive). With `CCN(CC)S(=O)(=O)c1cccc(C(=O)N/N=C(\C)c2ccc(O)cc2O)c1` the “activity change, negative = viability loss” value was -6.57% (inactive). With `CCCCCCN1C=CC(=C2C(=O)c3ccccc3C2=O)C=C1` the “activity change, negative = viability loss” value was -33.1% (inactive). With `CC(C)CC(=O)NC(c1cccs1)c1ccc2cccnc2c1O` (stereo not drawn) the “activity change, negative = viability loss” value was -34.1% (inactive). In the case of `O=C(/C=C/c1ccccc1Cl)NC1CCCCC1`, the “activity change, negative = viability loss” value is reported as 5.66% (inactive). With `COc1ccc(/C=C/C(=O)NC(=S)N2CCN(c3ccccc3OC)CC2)cc1` the “activity change, negative = viability loss” value was -5.38% (inactive). For `COCCN(C(=O)CCl)C(C(=O)NC1CCCCC1)c1ccccc1C` (stereo not drawn), the “activity change, negative = viability loss” value was -12.2% (inactive).
